Assay results as given in the supplement of paper PMC9262897, “Low-cost anti-mycobacterial drug discovery using engineered E. coli” (Nature Communications, 2022).
Structures can show the parent of a compound that is named as a salt. ± gives the standard deviation of the averaged measurements.

How the values were obtained:
Experiment in all cases: growth (OD600 after 10 h); higher = more growth (less inhibition)
[1] = system: E. coli TESEC Alr+ wild-type control; conditions: compound 0.1 mM; raw OD600 reference: median of DMSO wells 0.241, cell-free background 0.041
Method: (§1)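 TESEC Mtb Alr E. coli, or the Alr+ wild-type control, in 384-well plates with Prestwick library compounds at 0.1 mM and 1% DMSO, across arabinose induction levels of 1E3 to 1E7 nM. Growth is read as OD600 after 10 h at 37 °C in triplicate biological replicates.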

E. coli TESEC Mtb Alr [2] = conditions: compound 0.1 mM
Method: as §1

E. coli TESEC Mtb Asd = conditions: compound 0.1 mM
Method: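 TESEC E. coli strains in which the native enzyme is deleted and replaced by arabinose-inducible Mtb Asd, DapB, CysH or TrpD, each grown in its selective medium. Strains were screened against the Prestwick library at 0.1 mM and 1% DMSO in 384-well format at low and high arabinose induction. Growth is read as OD600 after 10 h in triplicate.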

[3] = system: E. coli TESEC Alr+ wild-type control; conditions: compound 0.1 mM; raw OD600 reference: median of DMSO wells 0.49, cell-free background 0.052
Method: (§2)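 TESEC Mtb Alr E. coli (ΔaraC ΔtolC ΔentC Δalr ΔdadX, arabinose-inducible Mtb Alr) or the Alr+ wild-type control strain, grown in defined M9-fructose medium without D-alanine in 96-well plates with Prestwick library compounds at 0.1 mM and 1% DMSO. Low Alr induction is 0.1 µM arabinose and high induction is 10 mM arabinose.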

E. coli TESEC Mtb Alr [4] = conditions: compound 0.1 mM; remark: listed apart in the source
Method: as §2

[5] = arabinose 1000 nM, raw OD600 reference: median of DMSO wells 0.294, cell-free background 0.041
[6] = arabinose 10000 nM, raw OD600 reference: median of DMSO wells 0.264, cell-free background 0.041
[7] = arabinose 100000 nM, raw OD600 reference: median of DMSO wells 0.201, cell-free background 0.041
[8] = arabinose 1000000 nM, raw OD600 reference: median of DMSO wells 0.193, cell-free background 0.041
[9] = arabinose 10000000 nM, raw OD600 reference: median of DMSO wells 0.146, cell-free background 0.041
[10] = arabinose induction (level): High, raw OD600 reference: median of DMSO wells 0.331, cell-free background 0.041
[11] = arabinose induction (level): Low, raw OD600 reference: median of DMSO wells 0.417, cell-free background 0.041
[12] = arabinose 100 nM, raw OD600 reference: median of DMSO wells 0.413, cell-free background 0.052
[13] = arabinose 10000000 nM, raw OD600 reference: median of DMSO wells […], cell-free background 0.052

| SMILES | growth [1] | growth (E. coli TESEC Mtb Alr [2]; [5]) | growth (E. coli TESEC Mtb Alr [2]; [6]) | growth (E. coli TESEC Mtb Alr [2]; [7]) | growth (E. coli TESEC Mtb Alr [2]; [8]) | growth (E. coli TESEC Mtb Alr [2]; [9]) | growth (E. coli TESEC Mtb Asd; [10]) | growth (E. coli TESEC Mtb Asd; [11]) | growth [3] | growth (E. coli TESEC Mtb Alr [4]; [12]) | growth (E. coli TESEC Mtb Alr [4]; [13]) |
| --- | --- | --- | --- | --- | --- | --- | --- | --- | --- | --- | --- |
| C[C@]12C=CC(=O)C=C1CC[C@@H]1[C@@H]2[C@@H](O)C[C@@]2(C)[C@H]1CC[C@]2(O)C(=O)CO [Prednisolone] | 0.213 ± 0.0043 | 0.263 ± 0.0084 | 0.248 ± 0.01 | 0.162 ± 0.0057 | 0.147 ± 0.0034 | 0.13 ± 0.0047 | 0.258 ± 0.038 | 0.456 ± 0.034 | 0.514 ± 0.065 | 0.426 ± 0.009 | 0.306 ± 0.011 |
| CCN1CCCC1CNC(=O)c1cc(S(N)(=O)=O)ccc1OC (stereo not drawn) [Sulpiride] | 0.2503 ± 0.0019 | 0.291 ± 0.012 | 0.248 ± 0.0039 | 0.198 ± 0.02 | 0.174 ± 0.0021 | 0.147 ± 0.0072 | 0.309 ± 0.099 | 0.423 ± 0.023 | – | 0.419 ± 0.0074 | 0.35 ± 0.017 |
| CN(C)C(=O)C(CCN1CCC(O)(c2ccc(Cl)cc2)CC1)(c1ccccc1)c1ccccc1 [Loperamide hydrochloride] | 0.0426 ± 0.00061 | 0.0401 ± 0.00042 | 0.0402 ± 0.00044 | 0.0412 ± 0.00047 | 0.0404 ± 0.0001 | 0.04237 ± 0.00015 | 0.0486 ± 0.00055 | 0.0487 ± 0.00055 | – | 0.4189 ± 0.00099 | 0.0518 ± 0.00072 |
| N[C@@H](Cc1ccc(O)c(O)c1)C(=O)O [Levodopa] | 0.229 ± 0.0045 | 0.275 ± 0.015 | 0.267 ± 0.015 | 0.199 ± 0.028 | 0.178 ± 0.0063 | 0.138 ± 0.0042 | 0.383 ± 0.026 | 0.455 ± 0.0078 | 0.489 ± 0.052 | 0.413 ± 0.013 | 0.354 ± 0.018 |
| Cc1c(N)c(=O)n(-c2ccccc2)n1C [Ampyrone] | 0.25 ± 0.0062 | 0.289 ± 0.008 | 0.267 ± 0.019 | 0.217 ± 0.02 | 0.187 ± 0.0029 | 0.146 ± 0.007 | 0.368 ± 0.033 | 0.446 ± 0.01 | – | 0.414 ± 0.0049 | 0.3598 ± 0.0033 |
| CN1CCc2c(c3ccccc3n2Cc2ccccc2)C1 [Mebhydroline 1,5-naphtalenedisulfonate] | 0.175 ± 0.0028 | 0.218 ± 0.0081 | 0.267 ± 0.012 | 0.199 ± 0.02 | 0.133 ± 0.0032 | 0.157 ± 0.005 | 0.179 ± 0.014 | 0.278 ± 0.055 | – | 0.404 ± 0.0065 | 0.261 ± 0.034 |
| C=Cc1c(C)c2cc3nc(cc4[nH]c(cc5nc(cc1[nH]2)C(C)=C5CCC(=O)O)c(CCC(=O)OC)c4C)[C@@]1(C)C3=CC=C(C(=O)OC)C1C(=O)OC.C=Cc1c(C)c2cc3nc(cc4[nH]c(cc5nc(cc1[nH]2)C(C)=C5CCC(=O)OC)c(CCC(=O)O)c4C)[C@@]1(C)C3=CC=C(C(=O)OC)C1C(=O)OC (stereo partly drawn) [Verteporfin] | 0.313 ± 0.011 | 0.356 ± 0.011 | 0.289 ± 0.0059 | 0.443 ± 0.0078 | 0.179 ± 0.0041 | 0.218 ± 0.0072 | 0.329 ± 0.016 | 0.432 ± 0.0089 | 0.5678 ± 0.0038 | 0.556 ± 0.057 | 0.439 ± 0.021 |
| COC(c1ccccc1)(c1ccccc1)[C@H](Oc1nc(C)cc(C)n1)C(=O)O [Ambrisentan] | 0.217 ± 0.0053 | 0.28 ± 0.0015 | 0.285 ± 0.0062 | 0.177 ± 0.024 | 0.224 ± 0.0037 | 0.13 ± 0.0029 | 0.284 ± 0.072 | 0.315 ± 0.053 | – | 0.41 ± 0.008 | 0.354 ± 0.015 |
| Cc1nc2ccccn2c(=O)c1CCN1CCC(C(=O)c2ccc(F)cc2)CC1 [Pirenperone] | 0.208 ± 0.0042 | 0.272 ± 0.0064 | 0.268 ± 0.013 | 0.208 ± 0.043 | 0.178 ± 0.0069 | 0.147 ± 0.007 | 0.352 ± 0.045 | 0.395 ± 0.089 | – | 0.408 ± 0.011 | 0.312 ± 0.023 |
| Cc1ccc2c(c1)c1c3n2CCNC3CCC1 (stereo not drawn) [Pirlindole mesylate] | 0.215 ± 0.0049 | 0.252 ± 0.0064 | 0.262 ± 0.0058 | 0.182 ± 0.022 | 0.148 ± 0.003 | 0.165 ± 0.011 | 0.177 ± 0.0082 | 0.259 ± 0.028 | – | 0.397 ± 0.0065 | 0.351 ± 0.011 |
| CCCCOc1cc(C(=O)OCCN(CC)CC)ccc1N [Benoxinate hydrochloride] | 0.206 ± 0.0046 | 0.256 ± 0.016 | 0.25 ± 0.0055 | 0.177 ± 0.015 | 0.1482 ± 0.00091 | 0.143 ± 0.0029 | 0.27 ± 0.12 | 0.451 ± 0.059 | – | 0.4124 ± 0.0014 | 0.33 ± 0.011 |
